# PubChem BioAssay
# Values joined by “and” are separate entries in the source; they are usually repeats but may differ in a detail not shown here. Equal entries are not always repeated. Active and inactive are the calls of the source. Cut-off read from the data, not from the text of the source, unless noted: active = inhibition above about 80%; inactive = the rest. Non-standard residues stand in square brackets, D forms with d. Residues, ends and D or L forms follow the SMILES beside them. Dolaproine = CO[C@@H]([C@@H]1CCCN1)[C@@H](C)C(=O)O; Dil = CC[C@H](C)[C@H](NC)[C@@H](CC(=O)O)OC; NMeV = CN[C@H](C(=O)O)C(C)C
# Assays:
# [1] = LFS_MB_P medulloblastoma growth inhibition, cell-based, chromothripsis tumors, cisplatin or BGB combos (AID 1671449); details: LFS_MB_P medulloblastoma cells;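 note: cells exposed for 96 hours; 0% = vehicle DMSO and 100% = killing by high DMSO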
# [2] = HDN33 neuroblastoma growth inhibition, cell-based, chromothripsis tumors, cisplatin or BGB combos (AID 1671450); details: HDN33 neuroblastoma cells, stronger effect = higher value;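 note: cells exposed to compound for four days; 0% = vehicle DMSO and 100% = cell killing by high DMSO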
# [3] = ICB984 medulloblastoma cell growth inhibition, synergistic combos for chromothripsis tumors, cisplatin or BGB combos (AID 1671451; call rule not given here;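 note: cells exposed for 96 hours before readout; 0% = vehicle DMSO and 100% = killing by high DMSO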); details: ICB984 medulloblastoma cells, drug combinations, stronger effect = higher value
# [4] = LFS_MB_1R medulloblastoma cell growth inhibition, synergistic combos for chromothripsis tumors, cisplatin or BGB combos (AID 1671452); details: LFS_MB_1R medulloblastoma cells, stronger effect = higher value;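 note: cells exposed for 96 hours before readout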
# [5] = HTB85 osteosarcoma cell growth inhibition, synergistic combos for chromothripsis tumors, BGB or cisplatin IC20 combos (AID 1671453); details: HTB85 osteosarcoma cells, drug combinations, stronger effect = higher value;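 note: cells exposed for 96 hours before readout; 0% = vehicle DMSO and 100% = high DMSO killing control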
# [6] = CRL2098 osteosarcoma cell growth inhibition, synergistic combos for chromothripsis tumors, BGB or cisplatin IC20 combos (AID 1671454); details: CRL2098 osteosarcoma cells, drug combinations, stronger effect = higher value;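 note: cells exposed for 96 h before readout; 0% = vehicle DMSO and 100% = killing by high DMSO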
# [7] = HD-MB03 medulloblastoma cell growth inhibition, synergistic combos for chromothripsis tumors, BGB or cisplatin IC20 combos (AID 1671455; in the data active = inhibition above about 83%;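 note: 0% = vehicle DMSO and 100% = high DMSO as cytotoxic control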); details: HD-MB03 medulloblastoma cells, stronger effect = higher value
# [8] = UWB1.289 ovarian carcinoma cell growth inhibition, synergistic combos for chromothripsis tumors, BGB or cisplatin combos (AID 1671456); details: UWB1.289 ovarian carcinoma cells, stronger effect = higher value;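 note: cells exposed to compound for four days; 0% = vehicle DMSO and 100% = killing by high DMSO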
# [9] = LFS_MB_2R medulloblastoma cell growth inhibition, synergistic combos for chromothripsis tumors, cisplatin combos (AID 1671457); details: LFS_MB_2R medulloblastoma cells, stronger effect = higher value;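 note: cells exposed to compound for four days before readout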
# [10] = MDA-MB-436 breast carcinoma cell growth inhibition, synergistic combos for chromothripsis tumors, BGB or cisplatin combos (AID 1671458; call rule not given here;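 note: cells exposed for 96 hours; 0% = vehicle DMSO and 100% = killing by high DMSO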); details: MDA-MB-436 breast carcinoma growth inhibition, drug combinations, stronger effect = higher value
# [11] = UWB1.289_BRCA1 ovarian cancer growth, cell-based, BGB or cisplatin combinations (AID 1671459); details: UWB1.289 BRCA1 ovarian carcinoma, drug combinations, stronger effect = higher value
# [12] = human astrocyte viability loss, single and combined drugs, cytotoxicity control for chromothriptic childhood tumor combination screen, cell-based, BGB or cisplatin IC20 combos (AID 1671460); details: Human astrocytes, drug combinations, stronger effect = higher value;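 note: cells exposed to compounds for 96 hours before viability readout; 0% = vehicle and 100% = killing control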
# [13] = growth inhibition of BT084 medulloblastoma cells, cell-based, ICGC_MB145, cisplatin and BGB IC40 combos (AID 1671461); details: drug combinations, stronger effect = higher value;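 note: cells exposed to drugs for 96 hours; 0% = vehicle DMSO and 100% = high DMSO full killing control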
# [14] = growth inhibition of RCMB18 medulloblastoma cells, cell-based, cisplatin and BGB IC40 combos (AID 1671462); details: stronger effect = higher value;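 note: cells exposed to compound for four days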
# [15] = growth inhibition of CRL1545 osteosarcoma cells, cell-based, cisplatin and BGB IC20 combos (AID 1671464); details: stronger effect = higher value;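 note: cells exposed to compound for 96 hours before readout; 0% = vehicle DMSO and 100% = high DMSO killing control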
# [16] = measured here: combination with BGB IC40, at 0.05 µM
# [17] = measured here: combination with cisplatin, at 5 µM, stronger effect = higher value
# [18] = measured here: with BGB IC20 combination, at 0.5 µM
# [19] = measured here: with cisplatin IC20 combination, at 0.5 µM
# [20] = measured here: combination with cisplatin, at 0.5 µM
# [21] = measured here: combination with cisplatin, at 5 µM
# [22] = measured here: with cisplatin IC20, at 5 µM
structure (smiles),measurement,setting,value
CC[C@H](C)[C@@H]([C@@H](CC(=O)N1CCC[C@H]1[C@H](OC)[C@@H](C)C(=O)N[C@@H](Cc1ccccc1)C(=O)O)OC)N(C)C(=O)[C@@H](NC(=O)[C@@H](NC)C(C)C)C(C)C (H-[NMeV]V[Dil][Dolaproine]F-OH),inhibition,"[1]; at 0.5 µM, stronger effect = higher value",-34.4% (inactive)
same,inhibition,"[1]; measured here: combination with BGB IC20, at 0.005 µM",-15%
same,inhibition,"[1]; measured here: combination with BGB IC40, at 0.005 µM",-52.5%
same,inhibition,[1]; [16],-31.6%
same,inhibition,"[1]; measured here: combination with cisplatin, at 0.5 µM, stronger effect = higher value",-31.7%
same,inhibition,[1]; [17],13.5%
same,inhibition,"[2]; BGB combo, at 5 µM",68.3%
same,inhibition,[2]; at 0.5 µM,71.4% (inactive)
same,inhibition,"[2]; cisplatin combo, at 5 µM",69.6%
same,inhibition,[2]; [18],62.6%
same,inhibition,[2]; [19],60.4%
same,inhibition,"[2]; single agent, at 5 µM",96.5%
same,inhibition,"[3]; BGB IC20 combo, at 0.005 µM",-18.1%
same,inhibition,"[3]; BGB IC40 combo, at 0.005 µM",-4.8%
same,inhibition,"[3]; BGB IC40 combo, at 0.05 µM",21.2%
same,inhibition,[3]; at 0.5 µM,-6.87% (inactive)
same,inhibition,"[3]; cisplatin combo, at 0.05 µM",17.4%
same,inhibition,"[3]; cisplatin combo, at 0.5 µM",-3.43%
same,inhibition,"[3]; cisplatin combo, at 5 µM",-11.7%
same,inhibition,"[3]; measured here: 5 uM single agent, at 5 µM",-7.94%
same,inhibition,[4]; at 0.5 µM,-16.4% (inactive)
same,inhibition,[4]; [16],-34.7%
same,inhibition,[4]; [20],-7.82%
same,inhibition,[4]; [21],15.8%
same,inhibition,[5]; at 0.5 µM,55.8% (inactive)
same,inhibition,"[5]; measured here: with BGB IC20, at 0.5 µM",69.6%
same,inhibition,"[5]; measured here: with BGB IC20, at 5 µM",59.7%
same,inhibition,"[5]; measured here: with cisplatin IC20, at 0.5 µM",20.4%
same,inhibition,[5]; [22],67.1%
same,inhibition,"[5]; single agent, at 5 µM",86.4%
same,inhibition,[6]; at 0.5 µM,35% (inactive)
same,inhibition,"[6]; measured here: combination with BGB at IC20, at 0.5 µM",36.6%
same,inhibition,"[6]; measured here: combination with cisplatin at IC20, at 0.5 µM",9.03%
same,inhibition,[7]; at 0.5 µM,43.8% (inactive)
same,inhibition,"[7]; measured here: combo with BGB at IC20, at 0.5 µM",44.1%
same,inhibition,"[7]; measured here: combo with cisplatin at IC20, at 0.5 µM",39.9%
same,inhibition,[8]; at 0.5 µM,20.2% (inactive)
same,inhibition,"[8]; measured here: inhibition with BGB combination, at 0.05 µM",-13%
same,inhibition,"[8]; measured here: inhibition with cisplatin combination, at 0.05 µM",-3.2%
same,inhibition,[9]; at 0.5 µM,-9.71% (inactive)
same,inhibition,[9]; [20],-31.2%
same,inhibition,[9]; [21],-10.7%
same,inhibition,[10]; at 0.5 µM,50.1% (inactive)
same,inhibition,"[10]; measured here: BGB combination, at 0.5 µM",39.8%
same,inhibition,"[10]; measured here: BGB combination, at 5 µM",58%
same,inhibition,"[10]; measured here: cisplatin combination, at 0.5 µM",45.4%
same,inhibition,"[10]; measured here: cisplatin combination, at 5 µM",73.6%
same,inhibition,"[11]; BGB combination, concentration series, at 5 µM",49.3%
same,inhibition,[11]; at 0.5 µM,26.4% (inactive)
same,inhibition,"[11]; cisplatin combination, concentration series, at 5 µM",53.2%
same,inhibition,[12]; at 0.5 µM,31.9% (inactive)
same,inhibition,"[12]; measured here: combo with BGB IC20, at 0.5 µM",39.5%
same,inhibition,"[12]; measured here: combo with cisplatin IC20, at 0.5 µM",19.9%
same,inhibition,[13]; at 0.5 µM,7.92% (inactive)
same,inhibition,"[13]; cisplatin combination, at 0.5 µM",-4.86%
same,inhibition,"[13]; cisplatin combination, at 5 µM",-10.9%
same,inhibition,"[13]; measured here: BGB IC40 combination 0.05 uM, at 0.05 µM",-19.9%
same,inhibition,"[13]; single agent, at 5 µM",67.2%
same,inhibition,[14]; at 0.5 µM,-11.8% (inactive)
same,inhibition,"[14]; cisplatin combo, at 5 µM",17%
same,inhibition,"[14]; measured here: BGB IC40 combination, at 0.05 µM",-3.82%
same,inhibition,[14]; [20],-17.8%
same,inhibition,"[14]; single agent, at 5 µM",17.3%
same,inhibition,[15]; at 0.5 µM,42.9% (inactive)
same,inhibition,[15]; [18],47.9%
same,inhibition,[15]; [19],39.4%
same,inhibition,"[15]; single agent, at 0.05 µM",-9.33%
same,inhibition,"[15]; single agent, at 5 µM",84.4%
COc1cccc2c1C(=O)c1c(O)c3c(c(O)c1C2=O)CC(O)(C(=O)CO)CC3OC1CC(N)C(O)C(C)O1 (stereo not drawn),inhibition,[1]; [17],118% and 119% and 108%
same,inhibition,"[2]; single agent, at 5 µM",99.7% and 99.6%
same,inhibition,[5]; at 0.5 µM,98.7% (active) and 98.9% (active) and 98.5% (active)
same,inhibition,[5]; [22],99.4% and 99.6% and 99.7%
same,inhibition,"[15]; single agent, at 5 µM",99.7% and 99.6% and 99.8%
